Reference: PubChem BioAssay (NCATS)
Inconclusive results are not listed. Values without a mark were called inactive. This is one part of the list. A call without a number means that no potency is given here. Activity calls are given as the source filed them. Unless noted, calls follow the shape of the dose curve; as a rule, active = well fitted curve in the direction sought with a large enough effect; inconclusive = small, poorly fitted or top-dose-only effect, or another doubt; inactive = no such curve, though single readings can be large; an effect the other way counts as inactive or inconclusive.

Experiments:
[1] = molecular target: Rap guanine nucleotide exchange factor 3 (Homo sapiens) (UniProt O95398); assay: Confirmatory qHTS for agonist of cAMP-regulated guanine nucleotide exchange factor 3 (EPAC1) (AID 1645881);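 also: EPAC1 catalysed release of BODIPY-GDP from Rap1B seen as fluorescence loss; nearly all actives have a fitted effect of over 75% in size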
[2] = molecular target: Rap guanine nucleotide exchange factor 4 (Homo sapiens) (UniProt Q8WZA2); assay: Confirmatory qHTS for agonist of cAMP-regulated guanine nucleotide exchange factor 4 (EPAC2) (AID 1645884);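 also: nucleotide exchange releases bodipy-GDP from Rap1 and this lowers its fluorescence; nearly all actives have a fitted effect of over 65% in size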
[3] = molecular target: Rap guanine nucleotide exchange factor 4 (Homo sapiens) (UniProt Q8WZA2); assay: Confirmatory qHTS for antagonist of cAMP-regulated guanine nucleotide exchange factor 4 (EPAC2) (AID 1645885); also: nearly all actives have a fitted effect of over 25% in size; also: potency is read from the fitted curve at half-maximal effect
[4] = molecular target: Rap guanine nucleotide exchange factor 3 (Homo sapiens) (UniProt O95398); assay: Counterscreen qHTS for antagonist of cAMP-regulated guanine nucleotide exchange factor 3 (EPAC1) (AID 1645888);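 also: fluorescence loss as bound BODIPY-GDP is released from Rap1B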
In short: (§1)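 Rap1B–BODIPY-GDP (250 nM) with 50 uM GDP; compounds pin-transferred to 9.74 nM–152 uM final (activator) or from 7.32 nM upwards (inhibitor). Fluorescence Ex/Em 480/540 nm read at 5 and 30 min, then after adding cAMP or buffer, at room temperature.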

[5] = molecular target: Rap guanine nucleotide exchange factor 3 (Homo sapiens) (UniProt O95398); assay: Counterscreen qHTS for agonist of cAMP-regulated guanine nucleotide exchange factor 3 (EPAC1) (AID 1645889); also: nearly all actives have a fitted effect of over 40% in size; also: potency is read from the fitted curve at half-maximal effect
In short: as §1

[6] = molecular target: Vitamin D3 receptor (Homo sapiens) (UniProt P11473); assay: qHTS for Inhibitors of the vitamin D receptor (VDR): Hit Validation in Primary Screen (AID 602199); conditions: VDR-coactivator inhibition assay, qHTS confirmation; also: potency is read from the fitted curve at half-maximal effect
In short: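 Fluorescence polarization (Ex 620/Em 688 nm) of Alexa 647-SRC2-3 peptide with 800 nM VDR and 5 uM LG19078. Compounds at several concentrations, 2 h at room temperature.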

[7] = molecular target: Vitamin D3 receptor (Homo sapiens) (UniProt P11473); assay: qHTS for Inhibitors of the vitamin D receptor (VDR): Hit Validation using a Fluorescein Assay (AID 602200); conditions: VDR-coactivator binding, fluorescein fluorescence polarization; also: potency is read from the fitted curve at half-maximal effect
In short: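 Fluorescence polarization: 1.5 uM VDR-LBD, 5 uM LG19078 and 5 nM fluorescein-labeled SRC2-3 peptide (final) with compounds, 2 h at room temperature. Read at Ex 495/Em 520 nm; peptide-only wells served as control.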

[8] = molecular target: Vitamin D3 receptor (Homo sapiens) (UniProt P11473); assay: qHTS for Inhibitors of the vitamin D receptor (VDR): Hit Validation using a Beta-Lactamase Assay (AID 602202); also: potency is read from the fitted curve at half-maximal effect
In short: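 Stably transfected HEK293 cells expressing VDR-GAL4 DNA-binding domain fusion with UAS-driven beta-lactamase reporter, activated by agonist LG190178; compounds incubated 18 h, then FRET beta-lactam substrate 2 h; cleaved substrate read at 447 nm emission.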

[9] = qHTS for Inhibitors of the vitamin D receptor (VDR): Hit Validation using a Cytotoxicity Assay (AID 602204);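 also: cells co-treated with VDR agonist LG190178 at 300 nM; potency is read from the fitted curve at half-maximal effect; nearly all actives have a fitted effect of over 75% in size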
In short: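 ATP luminescence, 30 min post-reagent. Exposure: 18 h. Seeding: 20,000 cells/well, 4 h prior to compound. Controls: cycloheximide, DMSO.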

[10] = molecular target: Tumor susceptibility gene 101 protein (Homo sapiens) (UniProt Q99816); assay: qHTS Assay for Iinhibitors of HIV-1 Budding by Blocking the Interaction of PTAP/TSG101: Hit Validation (AID 651600); also: nearly all actives have a fitted effect of over 70% in size
In short: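 Fluorescence polarization binding assay: Tsg101 binding domain (10 uM final) pre-dispensed with compounds, then FITC-labeled PTAP-motif peptide (50 nM final) added; 20 min at r.t. in HEPES pH 7.5 buffer with NaCl, Tween 20, EDTA, TCEP.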

[11] = AP1 Signaling Pathway (AID 357; active = well fitted curve in either direction with a large enough effect, not every such curve was filed as active;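 also: ME-180 reporter cells stimulated with EGF at its EC50 level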); conditions: ME-180 (cervical carcinoma) AP-1-bla reporter, EGF-induced, beta-lactamase ratio, 5 h; at 7.69 µM (top of the series) unless noted
In short: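 AP-1-bla ME-180 cells, Opti-MEM + 0.5% dialyzed FBS, plated overnight 37 °C. Cpd titration + EC50 EGF, 5 h 37 °C. CCF4 2.5 h RT; ex 405, em 460/530 ratio → %activity, AC50.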

[12] = NFAT Signaling Pathway (AID 444; active = well fitted curve in either direction with a large enough effect, not every such curve was filed as active;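 also: carbachol stimulus at about its EC50 of 1 µM final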); conditions: Jurkat NFAT-bla M1, carbachol, beta-lactamase ratio, 5 h; at 7.69 µM (top of the series) unless noted
In short: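 Jurkat cells with NFAT-driven β-lactamase reporter and co-expressed M1 receptor, stimulated with carbachol (final 1 uM, ~EC50), compound titration, 5 h at 37 °C. CCF4 loaded 1 h at RT; 460/530 nm ratio gave %activity and AC50.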

[13] = Stat Signaling Pathway (AID 446; active = well fitted curve in either direction with a large enough effect, not every such curve was filed as active;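 also: ME-180 cervical cancer cells given 40 pM IL-6 alongside compound; SIE-controlled beta-lactamase reporter measured as 460/530 nm FRET emission ratio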)
In short: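 IL-6/STAT signaling read in ME-180 cells via an SIE beta-lactamase reporter. Stimulus was 40 pM IL-6 (its AC50) for 5 hrs, so both activation and inhibition register.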

[14] = molecular target: Lethal(3)malignant brain tumor-like protein 1 (Homo sapiens) (UniProt Q9Y468); assay: qHTS Assay for the Inhibitors of L3MBTL1: Hit Validation (AID 540279); conditions: L3MBTL1 methyl-lysine binding inhibition, biochemical qHTS; also: potency is read from the fitted curve at half-maximal effect; nearly all actives have a fitted effect of over 70% in size
In short: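 L3MBTL1 (50 nM final) preformed 30 min with biotinylated H3(1-15)K9me1 peptide (75 nM), then compound 30 min at room temperature. Streptavidin donor and nickel chelate acceptor AlphaScreen beads (10 ug/mL each final) added for 30 min before read.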

[15] = qHTS Assay for the Inhibitors of L3MBTL1: Hit Validationin AlphaScreen Counterscreen (AID 602224)
In short: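 Bead-bridging control using 1 nM b-His6 linking streptavidin donor and nickel chelate acceptor beads (10 ug/mL each, final). Compound exposure 15 min, then beads, 30 min dark incubation at room temperature before AlphaScreen reading.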

Rap guanine nucleotide exchange factor 3 (Homo sapiens), sequence (O95398 whole entry, looked up): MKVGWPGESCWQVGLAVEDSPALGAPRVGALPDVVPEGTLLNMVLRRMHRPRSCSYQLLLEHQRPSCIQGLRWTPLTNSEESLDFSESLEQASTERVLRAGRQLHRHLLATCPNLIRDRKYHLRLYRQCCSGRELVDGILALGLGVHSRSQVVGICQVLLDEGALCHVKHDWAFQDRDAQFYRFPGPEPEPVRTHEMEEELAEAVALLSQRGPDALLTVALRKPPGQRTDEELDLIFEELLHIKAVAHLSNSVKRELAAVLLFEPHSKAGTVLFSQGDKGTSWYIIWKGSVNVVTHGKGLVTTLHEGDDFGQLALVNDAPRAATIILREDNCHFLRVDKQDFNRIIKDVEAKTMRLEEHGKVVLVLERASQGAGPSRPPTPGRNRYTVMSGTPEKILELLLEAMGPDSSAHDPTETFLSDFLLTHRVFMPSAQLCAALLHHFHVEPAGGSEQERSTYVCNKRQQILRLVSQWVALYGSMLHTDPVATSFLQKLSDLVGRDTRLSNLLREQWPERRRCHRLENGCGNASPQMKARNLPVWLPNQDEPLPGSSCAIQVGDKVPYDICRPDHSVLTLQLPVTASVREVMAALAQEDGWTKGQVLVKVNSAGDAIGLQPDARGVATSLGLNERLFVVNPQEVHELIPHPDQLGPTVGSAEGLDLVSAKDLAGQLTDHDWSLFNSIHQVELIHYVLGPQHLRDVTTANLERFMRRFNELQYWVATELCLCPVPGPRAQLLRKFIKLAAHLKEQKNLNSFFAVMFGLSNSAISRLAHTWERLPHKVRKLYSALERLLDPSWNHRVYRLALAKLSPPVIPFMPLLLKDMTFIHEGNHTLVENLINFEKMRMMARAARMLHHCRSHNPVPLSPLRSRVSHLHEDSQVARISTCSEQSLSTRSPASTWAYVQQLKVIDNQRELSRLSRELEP
Vitamin D3 receptor (Homo sapiens), sequence (P11473 whole entry, looked up, the tested form may be a part): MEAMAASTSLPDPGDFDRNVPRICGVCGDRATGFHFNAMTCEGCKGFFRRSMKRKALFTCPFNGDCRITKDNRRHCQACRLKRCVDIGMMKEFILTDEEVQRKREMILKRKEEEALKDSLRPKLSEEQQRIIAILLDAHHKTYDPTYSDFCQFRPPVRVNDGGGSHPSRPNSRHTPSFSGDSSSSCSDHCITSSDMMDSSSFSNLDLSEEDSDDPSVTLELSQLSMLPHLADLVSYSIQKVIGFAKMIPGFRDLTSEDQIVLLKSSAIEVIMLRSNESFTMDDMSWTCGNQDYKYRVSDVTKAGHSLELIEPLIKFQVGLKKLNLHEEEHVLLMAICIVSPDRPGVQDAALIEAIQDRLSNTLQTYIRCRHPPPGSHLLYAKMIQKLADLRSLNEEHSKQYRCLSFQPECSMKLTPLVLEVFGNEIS
Rap guanine nucleotide exchange factor 4 (Homo sapiens), sequence (Q8WZA2 whole entry, looked up): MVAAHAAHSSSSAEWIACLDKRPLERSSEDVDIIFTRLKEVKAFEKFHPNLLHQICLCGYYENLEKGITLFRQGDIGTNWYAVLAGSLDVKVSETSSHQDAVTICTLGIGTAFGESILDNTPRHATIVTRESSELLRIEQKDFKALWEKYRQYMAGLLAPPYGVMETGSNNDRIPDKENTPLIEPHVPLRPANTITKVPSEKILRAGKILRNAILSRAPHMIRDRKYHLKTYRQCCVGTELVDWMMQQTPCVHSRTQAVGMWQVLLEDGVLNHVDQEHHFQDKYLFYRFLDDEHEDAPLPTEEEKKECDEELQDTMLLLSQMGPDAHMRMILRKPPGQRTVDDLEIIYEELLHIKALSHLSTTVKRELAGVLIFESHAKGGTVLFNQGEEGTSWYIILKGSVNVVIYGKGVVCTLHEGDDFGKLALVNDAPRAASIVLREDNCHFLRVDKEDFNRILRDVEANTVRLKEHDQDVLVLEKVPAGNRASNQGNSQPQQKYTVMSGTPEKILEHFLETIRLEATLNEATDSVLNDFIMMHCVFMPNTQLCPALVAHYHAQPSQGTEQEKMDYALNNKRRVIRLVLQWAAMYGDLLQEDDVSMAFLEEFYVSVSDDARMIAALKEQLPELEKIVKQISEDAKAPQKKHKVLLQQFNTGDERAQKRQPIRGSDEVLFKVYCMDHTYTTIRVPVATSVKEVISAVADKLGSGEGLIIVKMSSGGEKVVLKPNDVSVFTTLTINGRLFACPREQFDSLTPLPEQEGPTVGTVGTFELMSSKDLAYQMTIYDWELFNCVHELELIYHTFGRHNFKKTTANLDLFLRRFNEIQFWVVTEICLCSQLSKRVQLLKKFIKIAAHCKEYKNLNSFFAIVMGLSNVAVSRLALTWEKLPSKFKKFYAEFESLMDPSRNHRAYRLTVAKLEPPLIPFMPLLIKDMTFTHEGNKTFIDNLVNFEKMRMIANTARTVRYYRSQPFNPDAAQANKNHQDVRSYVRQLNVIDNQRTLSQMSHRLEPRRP
Tumor susceptibility gene 101 protein (Homo sapiens), sequence (Q99816 whole entry, looked up, the tested form may be a part): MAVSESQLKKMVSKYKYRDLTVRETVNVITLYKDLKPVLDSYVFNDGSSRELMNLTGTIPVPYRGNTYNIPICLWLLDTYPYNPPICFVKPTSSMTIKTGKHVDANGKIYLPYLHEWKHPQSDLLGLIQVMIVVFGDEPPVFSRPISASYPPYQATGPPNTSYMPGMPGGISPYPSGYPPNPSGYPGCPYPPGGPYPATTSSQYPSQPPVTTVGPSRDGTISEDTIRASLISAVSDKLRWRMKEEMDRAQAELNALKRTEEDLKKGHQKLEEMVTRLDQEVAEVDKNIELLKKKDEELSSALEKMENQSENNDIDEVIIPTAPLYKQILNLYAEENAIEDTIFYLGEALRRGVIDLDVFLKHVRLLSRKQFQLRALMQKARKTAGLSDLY
Lethal(3)malignant brain tumor-like protein 1 (Homo sapiens), sequence (Q9Y468 whole entry, looked up): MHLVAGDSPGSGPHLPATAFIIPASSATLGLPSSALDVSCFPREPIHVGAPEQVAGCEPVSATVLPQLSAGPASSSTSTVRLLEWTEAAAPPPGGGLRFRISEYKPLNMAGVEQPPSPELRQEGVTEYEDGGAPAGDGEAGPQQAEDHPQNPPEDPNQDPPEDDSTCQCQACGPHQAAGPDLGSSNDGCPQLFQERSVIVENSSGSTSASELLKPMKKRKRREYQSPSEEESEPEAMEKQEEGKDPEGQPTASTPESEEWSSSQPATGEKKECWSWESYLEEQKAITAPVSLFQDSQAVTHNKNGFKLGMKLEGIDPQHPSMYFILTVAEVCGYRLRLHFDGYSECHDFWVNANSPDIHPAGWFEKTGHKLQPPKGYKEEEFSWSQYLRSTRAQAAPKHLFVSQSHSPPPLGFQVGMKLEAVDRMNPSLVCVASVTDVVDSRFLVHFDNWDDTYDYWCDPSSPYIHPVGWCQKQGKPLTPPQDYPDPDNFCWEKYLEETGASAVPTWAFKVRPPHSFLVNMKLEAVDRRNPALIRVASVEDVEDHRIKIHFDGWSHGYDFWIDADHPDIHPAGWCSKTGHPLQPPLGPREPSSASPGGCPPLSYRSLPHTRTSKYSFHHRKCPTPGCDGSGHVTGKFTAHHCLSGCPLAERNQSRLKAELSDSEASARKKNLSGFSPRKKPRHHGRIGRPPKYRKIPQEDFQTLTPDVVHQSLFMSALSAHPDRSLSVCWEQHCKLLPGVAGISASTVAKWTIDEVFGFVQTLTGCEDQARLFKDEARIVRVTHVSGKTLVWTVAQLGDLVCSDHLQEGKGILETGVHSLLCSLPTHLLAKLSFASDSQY

Q: Which Potency [1] does the source give for `CCOc1ccc(/C=C/C(=O)c2c(O)c3ccccc3oc2=O)cc1` here?
A: inactive

Q: What about the Potency [2] of the same compound?
A: inactive

Q: And the Potency [3]?
A: inactive

Q: And the Potency [4]?
A: inactive

Q: And the Potency [5]?
A: inactive

Q: Which Potency [1] does the source give for `CC(C)CCOP(=O)(c1ccc(N(C)C)cc1)C(O)c1ccc(Cl)cc1Cl` (configuration not stated) here?
A: inactive

Q: And the Potency [2]?
A: inactive

Q: What about the Potency [3] of the same compound?
A: 19 µM (active)

Q: What about the Potency [5] of the same compound?
A: inactive

Q: With `O=C(Nc1ccccc1Cl)/C(Cl)=C(\Cl)S(=O)c1ccccc1` (configuration not stated) as the compound, how does the Potency [6] read?
A: 3.36 µM (active)

Q: What about the Potency [7] of the same compound?
A: 3.16 µM (active)

Q: What about the Potency [8] of the same compound?
A: 3.66 µM (active)

Q: What about the Potency [9] of the same compound?
A: 20.6 µM (active)

Q: What about the Potency [1] of the same compound?
A: inactive

Q: What about the Potency [2] of the same compound?
A: inactive

Q: What about the Potency [3] of the same compound?
A: inactive

Q: And the Potency [4]?
A: inactive

Q: What about the Potency [5] of the same compound?
A: inactive

Q: With `O=C(CCl)N1c2ccccc2Oc2ccc3ccccc3c21` as the compound, how does the Potency [10] read?
A: inactive

Q: And the Potency [1]?
A: inactive

Q: And the Potency [2]?
A: inactive

Q: What about the Potency [3] of the same compound?
A: inactive

Q: And the Potency [4]?
A: inactive

Q: What about the Potency [5] of the same compound?
A: 35.5 µM (active)

Q: With `OC(c1ccc(F)c(F)c1)c1nc(-c2csc3ccccc23)cs1` (configuration not stated) as the compound, how does the Potency [1] read?
A: inactive

Q: What about the activation [2] of the same compound?
A: 3.04% [at 17.1 µM, percent relative to cAMP agonist control]

Q: And the Potency [3]?
A: inactive

Q: What about the activity change, negative = inhibition [4] of the same compound?
A: -0.286% [at 30.8 µM]

Q: And the activation [5]?
A: 2.58% [at 30.8 µM]

Q: What does the source list for `COc1ccc2nc(N3CCCC3)c(C#N)cc2c1`?
A: Potency [10]: inactive; Potency [1]: inactive; activation [2]: 3.12% [at 17.1 µM, percent relative to cAMP agonist control]; Potency [3]: inactive; activity change, negative = inhibition [4]: -11.6% [at 30.8 µM]

Q: With `CC(C)OC(=O)C(C#N)c1nc2ccccc2nc1N1CCCC1` (configuration not stated) as the compound, how does the activity change, negative = inhibition [11] read?
A: 8.73% [at 17.2 µM]

Q: And the activity change, negative = inhibition [12]?
A: -13.2% [at 17.2 µM]

Q: What about the outcome [13] of the same compound?
A: inactive

Q: And the Potency [1]?
A: inactive

Q: What about the activation [2] of the same compound?
A: 3.69% [at 17.1 µM, percent relative to cAMP agonist control]

Q: What about the Potency [3] of the same compound?
A: inactive

Q: What about the activity change, negative = inhibition [4] of the same compound?
A: -19.9% [at 30.8 µM]

Q: With `O=C(O)c1cccc(Nc2ccc([N+](=O)[O-])c3nonc23)c1` as the compound, how does the Potency [1] read?
A: inactive

Q: And the Potency [2]?
A: inactive

Q: And the Potency [3]?
A: inactive

Q: What about the Potency [5] of the same compound?
A: inactive

Q: For `O=C(O)C(Cc1c[nH]c2ccccc12)NS(=O)(=O)c1cccc(Cl)c1Cl` (configuration not stated), which Potency [1] is on record?
A: inactive

Q: And the Potency [2]?
A: inactive

Q: What about the Potency [3] of the same compound?
A: inactive

Q: What about the Potency [4] of the same compound?
A: inactive

Q: And the Potency [5]?
A: inactive

Q: With `Cc1ccc(Cn2c(C)nc3c(c2=O)c2nc4ccccc4nc2n3Cc2ccco2)cc1` as the compound, how does the Potency [14] read?
A: 23.8 µM (active)

Q: And the outcome [15]?
A: inactive

Q: What about the Potency [1] of the same compound?
A: inactive

Q: And the Potency [2]?
A: inactive

Q: And the Potency [3]?
A: inactive

Q: And the Potency [4]?
A: inactive

Q: What about the Potency [5] of the same compound?
A: inactive
